A selection: hits, their analogues and other compounds. The true share with any hit is near 19%.
Pf growth 48h: Primary qHTS for delayed death inhibitors of the malarial parasite plastid, 48 hour incubation | P. falciparum luciferase growth in erythrocytes, 48 h | Potency, µM (titrated, usually from 28.7 µM), inactives show at the highest dose activity change, negative = inhibition, most hits filed as inhibitors | 310,000 tested, 5.9% active; also: potency is read from the fitted curve at half-maximal effect; % is scaled to controls: 0 for no effect and ±100 for the full control effect
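Luciferase-expressing parasites in RBCs, 2% Hct / 0.1% parasitemia final; RPMI 1640 + 0.5% Albumax; 37 C, 5% CO2, one generation; luminescence read-out, lower signal = inhibition.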
Cycloheximide cs: Cycloheximide Counterscreen for Small Molecule Inhibitors of Shiga Toxin. AID 2314, 2010. cell reporter, cycloheximide protein synthesis inhibition counterscreen. 300,000 tested, 12% active. max response, %; in the data active = max response mostly above about 13%, no sharp cut-off; inactive = mostly below about 14%; also: read at 38.3 µM for the half of the compounds with a filed dose; 0% is about no effect
Shiga toxin inh: A qHTS for Small Molecule Inhibitors of Shiga Toxin; 290,000 tested, 9.2% active; AID 2315, 2010; inhibition, % at 38.7 µM; Vero cells, Shiga toxin protein synthesis inhibition reporter; in the data active = inhibition mostly above about 28%, no sharp cut-off; inactive = mostly below about 43%; also: 0% is about no effect
AMA1-RON2 inh: qHTS for Inhibitors of AMA1-RON; Towards Development of Antimalarial Drug Lead: Primary Screen | Plasmodium falciparum AMA1 (3D7) - RON2 peptide interaction | AlphaScreen AMA1-biotinylated RON2 peptide binding | Potency, µM (highest dose often 58.2 µM), inactives show top-dose activity change, negative = inhibition, most hits filed as inhibitors | 360,000 tested, 0.2% active;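 also: potency is read from the fitted curve at half-maximal effect; 0% = vehicle wells and -100% = peptide control; nearly all actives have a fitted effect of over 45% in size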
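AMA1 (3D7) with his tag at 25 nM final met compounds first, then biotinylated RON2 peptide at 25 nM; detection used donor plus acceptor beads, 10 µg/mL apiece, read by AlphaScreen after 30 min at room temperature.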
SARS PLP yeast: qHTS of Yeast-based Assay for SARS-CoV PLP; 330,000 tested, 0.19% active; Potency, µM (titrated, usually from 32.9 µM), without a hit: top-dose activity, positive = growth rescue, usual class: activators; S. cerevisiae expressing SARS-CoV PLpro, growth rescue; calls by dose curve; also: potency is read from the fitted curve at half-maximal effect; 0% is about no effect; nearly all actives have a fitted effect of over 55% in size
Pf growth 96h: Primary qHTS for delayed death inhibitors of the malarial parasite plastid, 96 hour incubation | AID 504834, 2011 | Potency, µM (top dose mostly 28.7 µM), without a hit: at the top dose activity change, negative = inhibition, usual class: inhibitors | P. falciparum luciferase reporter growth, 96 h | 320,000 tested, 6.9% active; also: potency is read from the fitted curve at half-maximal effect; % is scaled to controls: 0 for no effect and ±100 for the full control effect
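Cell-based qHTS: luciferase-tagged P. falciparum in erythrocytes (2% hematocrit, 0.05% parasitemia final) incubated with compounds for 96 hours, 37 C, 5% CO2; luciferase detection reagent then added and luminescence measured.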
* marks the source's active call; other numbers are inactive results; [ ] = another dose, or the depositor's remark. Unless noted, calls follow the shape of the dose curve; as a rule, active = well fitted curve in the direction sought with a large enough effect; inconclusive = small, poorly fitted or top-dose-only effect, or another doubt; inactive = no such curve, though single readings can be large; an effect the other way counts as inactive or inconclusive.

COc1ccc(CCNC(=O)C2CCN(C(=O)N(C)C)CC2)cc1OC was read as Pf growth 48h 26.4%, Cycloheximide cs -3.0, Shiga toxin inh -0.6, AMA1-RON2 inh 2.5%, SARS PLP yeast 6.5% and Pf growth 96h 21.6%.
`Cc1cccc(C)c1NC(=O)CN(C)C(=O)c1ccc(-c2cccc(C(F)(F)F)c2)o1` gave Pf growth 48h 11.7µM*, AMA1-RON2 inh -19.7%, SARS PLP yeast 6.0% and Pf growth 96h inconclusive.
Screening O=S(=O)(NCCc1ccccc1)c1ccc(Br)cc1 returned Pf growth 48h -6.3%, Cycloheximide cs 10.4, Shiga toxin inh 10.9, AMA1-RON2 inh 1.8%, SARS PLP yeast -1.6% and Pf growth 96h 13.1µM*.
For COC(OC)c1ccnc(-c2ccc(OC(=O)c3cccs3)cc2)n1 the results were Pf growth 48h 46.2%, Cycloheximide cs 26.2*, Shiga toxin inh 61.3*, AMA1-RON2 inh -3.8%, SARS PLP yeast -2.6% and Pf growth 96h 126.7%.
For COCCN1C(=O)c2oc3cc(C)c(C)cc3c(=O)c2C1c1ccc(O)cc1 (centres undefined) the results were AMA1-RON2 inh -3.1%.
For O=C(CNc1ccccc1OC(F)F)N1CCc2ccccc21 the results were Pf growth 48h 326.6%, Cycloheximide cs 32.0*, Shiga toxin inh 45.0*, AMA1-RON2 inh 4.4%, SARS PLP yeast 0.8% and Pf growth 96h 0.8%.
For NC(=O)Cn1c(=O)n(CCC(=O)NCCSCc2ccccc2)c(=O)c2ccccc21 the results were Pf growth 48h 10.1%, Cycloheximide cs -4.9, Shiga toxin inh -17.5, AMA1-RON2 inh 1.4%, SARS PLP yeast 0.8% and Pf growth 96h 15.4%.
Screening O=C(CCCn1ncn2c(cc3occc32)c1=O)NCc1ccccc1F returned Pf growth 48h -12.9%, Cycloheximide cs 1.7, Shiga toxin inh -3.6, AMA1-RON2 inh -0.8%, SARS PLP yeast 5.1% and Pf growth 96h inconclusive.
`CCC1CCc2c(n(C)c3ccccc3c2=O)O1` (centres undefined) gave Pf growth 48h -9.9%, Cycloheximide cs 2.3, Shiga toxin inh 4.5, AMA1-RON2 inh 5.4%, SARS PLP yeast -14.6% and Pf growth 96h inconclusive.
`CC1(C)CC(=O)C=C(N2CCN(C3=CC(=O)CC(C)(C)C3)CC2)C1` gave Pf growth 48h 40.3%, Cycloheximide cs -1.2, Shiga toxin inh 43.6 and SARS PLP yeast -0.1%.
Screening CN(N)C(=S)Nc1ccc(F)cc1 returned Pf growth 48h 1.3%, Cycloheximide cs 12.0, Shiga toxin inh -5.8, AMA1-RON2 inh 97.9%, SARS PLP yeast -0.4% and Pf growth 96h 4.0%.
For CCC1CCCCN1CCCNC(=O)CNC(=O)c1nn(-c2ccc(OC)c(Cl)c2)c(=O)c2ccccc12 (centres undefined) the results were Pf growth 48h 5.22µM*, Cycloheximide cs -2.8, Shiga toxin inh -11.7, AMA1-RON2 inh -12.4%, SARS PLP yeast 1.3% and Pf growth 96h inconclusive.
Cn1c(O)c(N=NC(N)=S)c2ccccc21 was read as Pf growth 48h inconclusive and Pf growth 96h 12µM*.
Clc1ccccc1-c1nc(-c2ccncc2)no1 was read as Pf growth 48h 135.8%, Cycloheximide cs 26.3*, Shiga toxin inh 97.4*, AMA1-RON2 inh 18.4%, SARS PLP yeast -5.0% and Pf growth 96h 165.9%.
For N/C(=N\OC(=O)c1ccccc1Cl)c1ccc(Cl)cc1 the results were Pf growth 48h 214.1%, Cycloheximide cs 48.7*, Shiga toxin inh 62.9*, AMA1-RON2 inh 33.0%, SARS PLP yeast -28.9% and Pf growth 96h 36.7%.
For c1ccc2c(-c3[nH]ncc3CNCCCn3ncc4ccccc43)cccc2c1 the results were Pf growth 48h 14.7µM*, Cycloheximide cs -1.0, Shiga toxin inh 4.8, AMA1-RON2 inh -11.2%, SARS PLP yeast 0.4% and Pf growth 96h 12.1%.
O=C(CSc1ccccc1)NCc1ccccc1 was read as Pf growth 48h 83.3%, Cycloheximide cs 18.2*, AMA1-RON2 inh 2.2%, SARS PLP yeast 1.4% and Pf growth 96h inconclusive.
`Cc1cccc(NC(=O)Cn2nnc3ccccc32)c1` gave Pf growth 48h 57.0%, Cycloheximide cs 44.0*, Shiga toxin inh 136.1*, AMA1-RON2 inh -2.2%, SARS PLP yeast -0.2% and Pf growth 96h inconclusive.
For CC1CN(c2ccc(C(F)(F)F)cc2[N+](=O)[O-])CCN1S(C)(=O)=O (centres undefined) the results were Pf growth 48h 13.3%, Cycloheximide cs -2.1, Shiga toxin inh -3.0, AMA1-RON2 inh 1.0%, SARS PLP yeast 10.2% and Pf growth 96h 16.7%.
CSCC[C@H](NS(=O)(=O)c1ccc(C(C)=O)cc1)c1nnc2ccccn12 was read as Pf growth 48h 21.5%, Cycloheximide cs 8.3, Shiga toxin inh -17.4, AMA1-RON2 inh -5.6%, SARS PLP yeast -2.4% and Pf growth 96h 15.7%.
Screening COc1ccc(-n2nnnc2SC(C)C(N)=O)cc1 (centres undefined) returned Pf growth 48h 1.1%, Cycloheximide cs 5.6, Shiga toxin inh 39.6, AMA1-RON2 inh -4.0%, SARS PLP yeast -5.9% and Pf growth 96h 11.7µM*.
For CN(C(=O)c1ccc(NC(=O)Cc2ccc(NC(=O)C3CCN(C(=O)C4CCCC4)CC3)cc2)cc1)C1CC1 the results were Pf growth 48h inconclusive, AMA1-RON2 inh inconclusive, SARS PLP yeast 8.2% and Pf growth 96h 2.08µM*.
For COc1ccc(C2=C(C=O)Cc3ccccc3O2)cc1 the results were AMA1-RON2 inh -6.9%.
Screening COc1ccc2oc(C(=O)N(C)CCOc3ccccc3)c(C)c2c1 returned Pf growth 48h 52.0%, Cycloheximide cs 38.4*, Shiga toxin inh 82.9*, AMA1-RON2 inh 31.7%, SARS PLP yeast -7.6% and Pf growth 96h 42.1%.
For O=C(Nc1c(F)cc(F)cc1F)c1cccn(Cc2ccccc2)c1=O the results were Pf growth 48h 29.3%, Cycloheximide cs 23.8, Shiga toxin inh 32.8, AMA1-RON2 inh 12.7%, SARS PLP yeast 1.6% and Pf growth 96h -14.5%.
For Cc1ccc2[nH]c(O)c(N=Nc3ccccc3[N+](=O)[O-])c2c1 the results were AMA1-RON2 inh 4.4%.
`O=C(CCSc1ccc(F)cc1)NNC(=O)c1ccccc1Cl` gave Pf growth 48h -1.4%, AMA1-RON2 inh 115.4%, SARS PLP yeast -7.4% and Pf growth 96h -0.4%.
For O=C(NCCCN1CCOCC1)C(=O)c1c[nH]c2ccccc12 the results were Pf growth 48h 2.1%, Cycloheximide cs -3.7, Shiga toxin inh 0.7, AMA1-RON2 inh 5.4%, SARS PLP yeast 11.7% and Pf growth 96h -11.4%.

Screening results from PubChem BioAssay.
